# Assay results: the supplement of paper PMC8728848
# This excerpt belongs to a sample that is enriched for the strongest signals.
# B1: TAL6-6LysM (Trichoderma atroviride) (protein)
# chain: AASKLGVPQPAQRDQVNCQLYAVQPNDNCIDISSKNNITYAQLLSWNPSLSSTCSNLASLNSSSICVSNPKGTFSISSNTVGATDIATTTAPVPSPTLDQTTSRCAKYYQVSDGDDCSHLTAQFAITLKDFIFLNSEVWQNCTNLELGYYYCVEPVGYISTYPGYLPTATTKPFNQTSATSLPYDGDPWARFSSNSSVIPIANGTRVDCYSYVYVKNLTENLFADCWNMASMYEITREELVLWNPSLGNDGSSGSNLSGAEASQVASSIAIPTTAPSSITTNLYTYPCTVAANISYCVALVSSTGALPTNTAPPGPHASGEISNCTAWFAPEAYDTCKSILDIFEMSFANFYKMNPSVGPDCSGLAVGTNYCVSTYPNGEDPNDDWDGDDSIPSISPTGIITPTPTQSGMVSNCNKFYDVHSNDGCSAIASSQHVDLSSLYKWNPAIKTDCSGLQASVYVCIGILTTSMSTTSKLPTTTSKPSTTSKPPTGITTPTPTQSGMVKNCNKFYDVHSGDGCSAIASSQKVNLSSFYLWNPAVKTDCSGLQASVFVCIGTLTTSMSTTTSKLPTTTSKPSTTSKPPTGIITPTPTQNGMVKNCNKFYDVHSGDGCSAIASSQKVNLSSFYLWNPAVKTDCSGLQASVFVCVGTATTTTAAGITTPTPTQSGMVSGCNKFYDVHAGDGCSAIASSQKIALSSLYKWNPAVKTDCSGLQASVYICIGVGNAAAARVTGAAASFLEQKLISEEDLNSAVDHHHHHH
# Key:
# Assay in all cases: glycan array binding signal (z-score within array); higher = stronger binding
# Conditions in all cases: glycan notation: IUPAC condensed, linker removed
# [1] = target: GalNAc(a1-3)GalNAc(b1-3)Gal(a1-4)Gal(b1-4)GlcNAc
# Method in brief: (§1)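 The binding signal is a Z-score computed within each array. Data were drawn from 3228 arrays in the Consortium for Functional Glycomics database, restricted to those with a known protein sequence. Scores were averaged over arrays of the same protein sequence at different concentrations or buffers, and over linkers, and negative values can be taken as non-binding.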
# [2] = target: GalNAc(b1-3)GlcNAc
# Method in brief: as §1
# [3] = target: GalNAc6S(b1-4)GlcNAc
# Method in brief: as §1
# [4] = target: GlcA(b1-3)GlcNAc
# Method in brief: as §1
# [5] = target: GlcNAc(b1-2)Man(a1-3)[GlcNAc(b1-2)Man(a1-6)]Man(b1-4)GlcNAc(b1-4)GlcNAc
# Method in brief: as §1
# [6] = target: GlcNAc(b1-3)Gal(b1-4)GlcNAc(b1-3)Gal(b1-4)GlcNAc
# Method in brief: as §1
# [7] = target: GlcNAc(b1-3)Gal(b1-4)GlcNAc(b1-3)Gal(b1-4)GlcNAc(b1-3)Gal(b1-4)GlcNAc(b1-3)Gal(b1-4)GlcNAc(b1-2)Man(a1-3)[GlcNAc(b1-3)Gal(b1-4)GlcNAc(b1-3)Gal(b1-4)GlcNAc(b1-3)Gal(b1-4)GlcNAc(b1-3)Gal(b1-4)GlcNAc(b1-2)Man(a1-6)]Man(b1-4)GlcNAc(b1-4)GlcNAc
# Method in brief: as §1
# [8] = target: Kdn(a2-6)Gal(b1-4)GlcNAc
# Method in brief: as §1
# [9] = target: Man(a1-2)Man(a1-3)Man
# Method in brief: as §1
# [10] = target: Man(a1-3)[Man(a1-6)]Man(a1-6)[Man(a1-2)Man(a1-3)]Man(b1-4)GlcNAc(b1-4)GlcNAc
# Method in brief: as §1
# [11] = target: Neu5Ac(a2-3)Gal(b1-3)GalNAc(b1-3)Gal(a1-4)Gal(b1-4)Glc
# Method in brief: as §1
# [12] = target: Neu5Ac(a2-3)Gal(b1-3)GlcNAc(b1-4)Gal(b1-4)Glc
# Method in brief: as §1
# [13] = target: Neu5Ac(a2-3)Gal(b1-4)GlcNAc(b1-2)Man(a1-3)[Neu5Ac(a2-6)Gal(b1-4)GlcNAc(b1-2)Man(a1-6)]Man(b1-4)GlcNAc(b1-4)GlcNAc
# Method in brief: as §1
# [14] = target: Neu5Ac(a2-3)Gal(b1-4)GlcNAc(b1-3)Gal(b1-3)GlcNAc
# Method in brief: as §1
# [15] = target: Neu5Ac(a2-3)Gal(b1-4)GlcNAc(b1-3)Gal(b1-4)GlcNAc(b1-3)Gal(b1-4)GlcNAc
# Method in brief: as §1
# [16] = target: Neu5Ac(a2-3)Gal(b1-4)[Fuc(a1-3)]GlcNAc(b1-3)Gal(b1-4)[Fuc(a1-3)]GlcNAc(b1-3)Gal(b1-4)[Fuc(a1-3)]GlcNAc
# Method in brief: as §1
# [17] = target: Neu5Ac(a2-3)Gal6S(b1-4)GlcNAc
# Method in brief: as §1
# [18] = target: Neu5Ac(a2-3)Gal6S(b1-4)[Fuc(a1-3)]GlcNAc
# Method in brief: as §1
# [19] = target: Neu5Ac(a2-3)GalNAc(b1-4)GlcNAc
# Method in brief: as §1
# [20] = target: Neu5Ac(a2-6)Gal(b1-4)GlcNAc(b1-2)Man(a1-3)[Neu5Ac(a2-3)Gal(b1-4)GlcNAc(b1-2)Man(a1-6)]Man(b1-4)GlcNAc(b1-4)GlcNAc
# Method in brief: as §1
# [21] = target: Neu5Ac(a2-6)Gal(b1-4)GlcNAc(b1-2)Man(a1-3)[Neu5Ac(a2-6)Gal(b1-4)GlcNAc(b1-2)Man(a1-6)]Man(b1-4)GlcNAc(b1-4)GlcNAc
# Method in brief: as §1
# [22] = target: Neu5Ac(a2-6)Gal(b1-4)GlcNAc(b1-3)Gal(b1-4)GlcNAc(b1-6)[Gal(b1-3)]GalNAc
# Method in brief: as §1
# [23] = target: Neu5Ac(a2-6)Gal(b1-4)GlcNAc(b1-3)Gal(b1-4)[Fuc(a1-3)]GlcNAc(b1-3)Gal(b1-4)[Fuc(a1-3)]GlcNAc
# Method in brief: as §1
# [24] = target: Neu5Ac(a2-6)Gal(b1-4)GlcNAc6S
# Method in brief: as §1
# [25] = target: Neu5Ac(a2-8)Neu5Ac(a2-3)Gal(b1-3)GalNAc(b1-4)[Neu5Ac(a2-8)Neu5Ac(a2-3)]Gal(b1-4)Glc
# Method in brief: as §1
# [26] = target: Neu5Ac(a2-8)Neu5Ac(a2-3)[GalNAc(b1-4)]Gal(b1-4)Glc
# Method in brief: as §1
# [27] = target: Neu5Ac(a2-8)Neu5Ac(a2-8)Neu5Ac
# Method in brief: as §1
# [28] = target: Neu5Ac(b2-6)GalNAc
# Method in brief: as §1
# [29] = target: Neu5Gc(a2-3)Gal(b1-4)Glc
# Method in brief: as §1
# [30] = target: Neu5Gc(b2-6)Gal(b1-4)GlcNAc
# Method in brief: as §1
binder,measurement,setting,value
B1,glycan array binding signal (z-score),[1],-0.794
same,glycan array binding signal (z-score),[2],-0.241
same,glycan array binding signal (z-score),[3],0.157
same,glycan array binding signal (z-score),[4],1.11
same,glycan array binding signal (z-score),[5],0.42
same,glycan array binding signal (z-score),[6],0.291
same,glycan array binding signal (z-score),[7],-0.734
same,glycan array binding signal (z-score),[8],2.71
same,glycan array binding signal (z-score),[9],-0.128
same,glycan array binding signal (z-score),[10],2.52
same,glycan array binding signal (z-score),[11],-0.741
same,glycan array binding signal (z-score),[12],0.273
same,glycan array binding signal (z-score),[13],-0.683
same,glycan array binding signal (z-score),[14],-0.147
same,glycan array binding signal (z-score),[15],1.76
same,glycan array binding signal (z-score),[16],0.058
same,glycan array binding signal (z-score),[17],0.428
same,glycan array binding signal (z-score),[18],-1.04
same,glycan array binding signal (z-score),[19],-0.545
same,glycan array binding signal (z-score),[20],-0.013
same,glycan array binding signal (z-score),[21],0.076
same,glycan array binding signal (z-score),[22],-0.387
same,glycan array binding signal (z-score),[23],2.13
same,glycan array binding signal (z-score),[24],0.283
same,glycan array binding signal (z-score),[25],0.052
same,glycan array binding signal (z-score),[26],2.17
same,glycan array binding signal (z-score),[27],-0.139
same,glycan array binding signal (z-score),[28],-0.369
same,glycan array binding signal (z-score),[29],-1.25
same,glycan array binding signal (z-score),[30],0.217
